Out of some 69,000 compounds screened, about 8,600 (12%) showed an effect of 50% or more. The entries come from a sample that favours strong results as a whole.
system: Plasmodium berghei; assay: Screen against P. berghei liver stage (PbLuc), transformed with Luciferase, at 10uM; format: functional, HepG2; conditions: tested at 10 uM

SMILES | INHIBITION [%]
CCn1nc(C)c2nc(C(C)C)nc(N3CCN(C)CC3)c21 | -10.1
CC(C)[C@H]1CN(Cc2nccn2C)C[C@@H]1NC(=O)CCS(C)(=O)=O | 12.9
CC(=O)N1CC2(CCCN2Cc2ccc(Cl)cc2)Cc2ccccc21 (stereo not given) | 46.6
O=C(NCCNc1ncccn1)C1CCN(C(=O)c2ccoc2)CC1 | -2.53
CN1CCN(c2ccnc3c(F)cc(Br)cc23)CC1 | 62.8
FC(F)(F)C1CCc2nnc(CNCc3ccsc3)n2C1 (stereo not given) | 37
CC(C)NC(=O)CCCn1cnc2ccccc2c1=O | 10.5
CN(C)C(=O)CN1CCN(C(=O)c2cnn(-c3ccccc3Cl)c2)CC1 | -2.33
Cn1cc(CN2CCc3onc(COc4cccnc4)c3C2)cn1 | 7.11
Fc1cccc(-c2nnn3c2COCC(CNCc2nccs2)C3)c1 (stereo not given) | 47.5
Cc1cc(F)ccc1N1CCC(N2C[C@@H](C)[C@@](C)(O)C2)CC1 | 54.4
Cc1cccc(CN2CCC3(CCC(CC(=O)N(C)C)CC3)CC2)n1 | 23.1
CSC1(CNc2ncc(Br)cn2)CCOCC1 | 45.7
CN1CCOC(CNCc2coc(-c3ccc(Cl)cc3)n2)C1 (stereo not given) | 33.7
CC(C)CCN(C(=O)Nc1cccc(C(=O)N(C)C)c1)C1CC1 | 84.1
CCS(=O)(=O)NC[C@]12COC[C@H]1CN(Cc1ccncc1)C2 | 53.9
O=C(Nc1ccccc1N1CCOC1=O)N1CCSCC1 | 52.2
O=C(Nc1ccc2c(c1)OCO2)N1CCN(CCn2cccn2)CC1 | 42.8
CCN(CC)Cc1cn2c(n1)CN(C(=O)c1cnccn1)CC2 | 37
CCn1cc(CN2C[C@@H]3CC[C@H]2CN(C(=O)c2cnccn2)C3)cn1 | 21.5
CCn1cc(CN2CCCN(C(=O)CCSC)CC2)cn1 | 5.9
CC(C)[C@@H]1CN(CCOc2ccccc2)C[C@H]1NS(=O)(=O)N(C)C | 33.2
Cc1nc(C(=O)N2CCc3[nH]nc(Nc4ccccc4)c3C2)co1 | 10.9875
COCC1CN(c2ccc(C)nn2)Cc2cnn(CC3CCOCC3)c21 (stereo not given) | 13.6

SMILES | INHIBITION [%]
Cc1nc(NCCSc2cnn[nH]2)c2c(C)noc2n1 | 1.56
O=C(NCc1cccnc1)[C@@H]1C[C@@H]2CCN(c3ncc(F)cn3)C[C@@H]2O1 | -9.71
Cc1nn(C)c(C)c1CC(=O)NCc1ccnc(N2CCOCC2)c1 | -34
Cc1ccc(=O)n(CC(=O)N(C)Cc2csc(-c3cccs3)n2)n1 | 5.23
c1cnn(CC2CCCN2Cc2ccc(-n3cccn3)cc2)c1 (stereo not given) | 41.2
CCCS(=O)(=O)N1Cc2ccnn2CC(c2nc(C)no2)C1 (stereo not given) | 28.2
CC(=O)NCCC1CCN(c2nc(C(C)(C)C)nc3c2cnn3C)CC1 | 64.9
Cc1cc(=O)n2ncnc2n1CC(O)c1cc(F)ccc1F (stereo not given) | -4.74
CC(C)CN1C[C@@H]2C[C@H](C(=O)N3CCCC3)[C@H](C1)O2 | 31.5
CC1(C)C[C@H](CCNC(=O)c2ccncc2)c2ccccc2O1 | 27.8
Cc1nn(C)c(Cl)c1C(=O)NCC1(C(N)=O)CCOCC1 | 27.5
CC(C)CN1C(=O)CO[C@@H]2CN(C(=O)NC(C)C)C[C@H]21 | 70.4
CCCNC(=O)C1CCN(CC(O)c2ccccc2C(F)(F)F)CC1 (stereo not given) | -4.12
O=C(Cc1ccncc1)N1C[C@H]2CC[C@@H](C1)N(Cc1ccccc1)C2=O | 63.7
COCCCNC(=O)CN(C)C(=O)c1cc(Cl)ccc1O | -15.8
O=C(COc1ccccc1Br)N1CCOc2ccncc21 | 9.35
c1ccc(N2CCCC3(CCN(Cc4ccsc4)C3)C2)nc1 (stereo not given) | 37.1
CCn1cc(NC(=O)C2CCN(Cc3ccccc3)CC2)cn1 | 21.6
CCC1=N[C@@]2(CC[C@@H]3CN(CC4CC4)C[C@@H]32)C(=O)N1C | 24.5
C=C(C)CN(CC)C(=O)c1cc(F)ccc1N1CCN(C)CC1 | 19.8
Cc1cc(C)nc(N(C)CCn2ccnc2C)n1 | -45.7
COCC(=O)NC1CC2(CCN(CCO)CC2)c2ccccc21 (stereo not given) | 33.1
COc1cc(CNC(C)Cn2cccn2)cc(Cl)c1OC (stereo not given) | -3.7
O=C([C@H]1C[C@H]2OCC[C@H]2N(CCc2ccccc2)C1)N1CCCO1 | 43.9

SMILES | INHIBITION [%]
Cc1ccc(O[C@@H]2C[C@H]3CN(C(=O)c4cnccn4)CCN3C2)cc1 | -28.8
N#CC1(C(=O)N2CCCN(Cc3cscn3)CC2)CCCCC1 | -54.6
O=C(c1ccncc1)N1CCc2ncnc(C3CC3)c2CC1 | 27.6
Cc1cc(C)n(CC2CCN(CC(O)CN3CCOCC3)CC2)n1 (stereo not given) | -5.22
COc1ccccc1OC1(C(=O)O)CCN(c2ncnc(C)c2C)CC1 | 55.4
COc1nccnc1N1CCC(C(=O)O)(n2ccc(C(C)(C)C)n2)CC1 | 53.8
CN(c1nc(Cn2cnccc2=O)cs1)C1CC1 | 55.5
CS(=O)(=O)N[C@@H]1CCO[C@]2(CCN(C(=O)C3=CCCC3)C2)C1 | 21
Cc1cc(NC(=O)CN2CCc3c(nc(C(C)C)n3C)C2)on1 | -21.2
Clc1ccccc1CCN1CCN(c2ccc3nncn3n2)CC1 | 72.8
Cc1cccnc1NCCNC(=O)C1CCN(Cc2ccco2)CC1 | 48.4
CCN(CC)C(=O)[C@@H]1C[C@@H](N)CN1c1nc(N2CCCC2)nc(C)c1C | 33.4
CN(C)C(=O)C1(c2cnccn2)CCCN1C(=O)Cc1ccccc1 (stereo not given) | 28.475
O=S(=O)(NCCC(O)c1ccoc1)c1ccc(Cl)s1 (stereo not given) | -5.22
Fc1cnc(N2C[C@@H]3C[C@@H](c4nc(C5CC5)cs4)O[C@@H]3C2)nc1 | 62.3
Cc1noc([C@@]23CCO[C@@H]2CCN(C(=O)c2cc(C)[nH]c2C)C3)n1 | 24.9
Cc1cnc(CC2COCCN(C(=O)c3cncnc3)C2)cn1 (stereo not given) | -13.2
CC(=O)N1CCC2(C=C(C(=O)NC3CC3)c3ccccc32)CC1 | -25.8
COc1cccc(Cl)c1C(C(=O)O)N(C)Cc1c(C)n[nH]c1C (stereo not given) | 57.6
CC(=O)c1cnc(NCCN2CCCC(c3ccccc3)C2)nc1C (stereo not given) | 23.3
CC(=O)NCC1CCC2(CCN(c3nccc(C4CCCC4)n3)CC2)O1 (stereo not given) | 42.1
CC[C@@H]1N(Cc2ccc(OC)cc2)CCC[C@]12CCC(=O)N2CCOC | -5.31
